Experimental data: PubChem BioAssay (NCATS)
A number with no mark means an inactive call. Inconclusive results are not listed. The source made the active and inactive calls. Unless noted, calls come from the whole dose curve; as a rule, active = well fitted curve in the direction sought with a large enough effect; inconclusive = small, poorly fitted or top-dose-only effect, or another doubt; inactive = no such curve, though single readings can be large; an effect the other way counts as inactive or inconclusive.

Tests used:
[1] = molecular target: Lysosomal acid glucosylceramidase (Homo sapiens) (UniProt P04062); experiment: Glucocerebrosidase-p2 (AID 348; in the data active = potency below about 10 µM; note: potency is the fitted concentration of half-maximal effect); details: purified GBA, blue fluorogenic substrate, 40 min
Outline: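 Compounds titrated from 0.6 nM upwards against 0.2 nM enzyme in pH 5.9 citric acid/KH2PO4, taurocholate, tween-20; blue fluorogenic substrate 80 uM, 40 min room temperature, stopped and read Ex 365/Em 440 for AC50.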

[2] = AP1 Signaling Pathway (AID 357; active = well fitted curve in either direction with a large enough effect, not every such curve was filed as active; note: % is set by controls: 0 for no effect and ±100 for the full control effect); details: ME-180 AP-1-bla reporter, EGF-induced, beta-lactamase ratio, 5 h; at 7.69 µM (top of the series) unless noted
Outline: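 ME-180 cells with beta-lactamase reporter under AP-1 response element, stimulated with EC50 EGF; compounds tested in titration series, 5 h at 37 °C. CCF4 substrate added 2.5 h at room temperature; 460/530 nm emission ratio gave %activity and AC50.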

[3] = NFAT Signaling Pathway (AID 444; active = well fitted curve in either direction with a large enough effect, not every such curve was filed as active;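 note: carbachol stimulus at about its EC50 of 1 µM final; % is set by controls: 0 for no effect and ±100 for the full control effect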); details: Jurkat NFAT-bla M1, carbachol, beta-lactamase ratio, 5 h; at 7.69 µM (top of the series) unless noted
Outline: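 Jurkat cells with NFAT-driven β-lactamase reporter and co-expressed M1 receptor, stimulated with carbachol (final 1 uM, ~EC50), compound titration, 5 h at 37 °C. CCF4 loaded 1 h at RT; 460/530 nm ratio gave %activity and AC50.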

[4] = Stat Signaling Pathway (AID 446; active = well fitted curve in either direction with a large enough effect, not every such curve was filed as active;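 note: ME-180 cervical cancer cells given 40 pM IL-6 alongside compound; SIE-controlled beta-lactamase reporter measured as 460/530 nm FRET emission ratio; % is set by controls: 0 for no effect and ±100 for the full control effect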); details: ME-180 SIE beta-lactamase reporter, IL-6 stimulated, 5 h; at 7.69 µM (top of the series) unless noted
Outline: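 Reporter line: ME-180 cervical carcinoma, SIE-beta-lactamase. Treatment: compound with 40 pM IL-6, 5 hrs, 37 C, in low-serum OPTI-MEM with 10 mM HEPES pH 7.3. Detection: 460/530 nm fluorescence.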

[5] = molecular target: Glucocorticoid receptor (Homo sapiens) (UniProt P04150); experiment: GR-GFP Redistribution (AID 450;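 active = compounds whose dose series gives a full or clear partial fitted curve of increased nuclear translocation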; note: potency is the fitted concentration of half-maximal effect); details: U2OS GR-GFP nuclear translocation, laser cytometry, 2 h
[6] = molecular target: Glucocorticoid receptor (Homo sapiens) (UniProt P04150); experiment: GR-EFC Redistribution (AID 451; calls by dose curve; note: potency is the fitted concentration of half-maximal effect); details: CHO-K1 GR-EFC translocation, beta-gal luminescence, 2 h
Outline: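 CHO-K1 cells expressing nuclear EA and GR-ED fragments of b-gal; compounds titrated up to 46 uM final, 2 h at 37 C. GR nuclear translocation read as complemented b-gal luminescence after 1 h RT detection.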

[7] = molecular target: Mitogen-activated protein kinase 10 (Mus musculus) (UniProt Q61831); experiment: JNK3 AlphaScreen Assay (AID 530; active = well fitted curve in either direction with a large enough effect, not every such curve was filed as active;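 note: kinase came from lysate of stimulated human HepG2 cells; signal reports phosphorylation of biotinylated GST-cJun 1-79 at Ser73 with 10 µM ATP; % is set by controls: 0 for no effect and ±100 for the full control effect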); details: JNK3 lysate, c-Jun phosphorylation; series mostly up to 57.1 µM
Outline: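 Pre-activated (IL-1β/TNFα) JNK3 in HepG2 lysates phosphorylates biotin-GST-cJun(1-79), 10 uM ATP; anti-phospho-cJun(Ser73) AlphaScreen read at room temperature, pH 7.6 Tris buffer. Compounds pre-incubated 15 min as titrations.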

[8] = molecular target: 3',5'-cyclic-AMP phosphodiesterase 4B (Homo sapiens) (UniProt Q07343); experiment: qHTS Assay for Inhibitors of PDE-IV (AID 607; active = well fitted activation curve with a large enough effect in the main read-out, with a control signal flat, not every such curve was filed as active; note: % of control where 0% means no effect); details: HEK293 ACTOne CNG channel cells, membrane potential fluorescence; series mostly up to 22.9 µM
Outline: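 Cell-based read-out of cAMP via a modified cyclic nucleotide-gated channel and membrane potential dye (535/590 nm) in HEK293 cells expressing PDE4 endogenously. Compounds tested up to 22.9 uM final; 100 uM RO 20-1724 reference.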

[9] = molecular target: Dual specificity protein kinase CLK4 (Homo sapiens) (UniProt Q9HAZ1); experiment: qHTS Assay for Inhibitors of CDC-like Kinase 4 (Kinase-Glo Assay) (AID 1770); details: recombinant Clk4, Kinase-Glo ATP depletion luminescence; series mostly up to 66.7 µM; note: nearly all actives have a fitted effect of over 65% in size; note: potency is the fitted concentration of half-maximal effect
Outline: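 Recombinant human Clk4 (25 nM) phosphorylated RS repeat peptide (100 uM) with 1 uM ATP in Tris pH 7.5/MgCl2/EGTA/DTT/Triton buffer for 4.5 h at room temperature. Residual ATP was quantified by Kinase-Glo luciferase luminescence.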

[10] = molecular target: Dual specificity protein kinase CLK4 (Homo sapiens) (UniProt Q9HAZ1); experiment: qHTS Assay for Inhibitors of CDC-like Kinase 4 (ADP-FP Assay) (AID 1795); details: Transcreener ADP fluorescence polarization; series mostly up to 50 µM; note: nearly all actives have a fitted effect of over 60% in size; note: potency is the fitted concentration of half-maximal effect
Outline: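 Recombinant human Clk4 (6.25 nM) phosphorylated RS repeat peptide (100 uM) with 1 uM ATP in Tris pH 7.5/MgCl2/EGTA/DTT/Triton buffer for one hour. ADP was quantified by Transcreener competitive fluorescence polarization against an ADP calibration curve.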

[11] = molecular target: Ubiquitin carboxyl-terminal hydrolase 1 (Homo sapiens) (UniProt O94782); experiment: Inhibitors of USP1/UAF1: Pilot qHTS (AID 504865); details: purified USP1/UAF1, Ub-rhodamine cleavage fluorescence; series mostly up to 54.9 µM;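 note: rhodamine fluorescence freed from ubiquitin-rhodamine substrate followed over time; top concentration of the series differs between compounds; % is set by controls: 0 for no effect and ±100 for the full control effect; nearly all actives have a fitted effect of over 35% in size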
Outline: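 USP1/UAF1 complex (1nM) preincubated with compound 15 min at room temperature, then Ub-Rho substrate (150nM final) added. Fluorescence read kinetically at 480/540 nm, 6 reads every 60 seconds. Buffer: 50mM HEPES pH 7.8, 0.5mM EDTA, 0.1 mg/ml BSA, 1mM TCEP, 0.01% Tween-20.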

[12] = Primary qHTS for small molecule stabilizers of the endoplasmic reticulum resident proteome: Secreted ER Calcium Modulated Protein (SERCaMP) assay (AID 1508630); details: SH-SY5Y GLuc-SERCaMP (Gaussia luciferase released on ER calcium loss) secretion, thapsigargin, luminescence; series mostly up to 38.4 µM; note: % is set by controls: 0 for no effect and ±100 for the full control effect
Outline: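 GLuc-SERCaMP-expressing SH-SY5Y cells, pretreated 16 h with compound, are challenged with thapsigargin to empty ER calcium stores; after 4 h, coelenterazine is added directly to the medium and luminescence is imaged.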

[13] = molecular target: Cytochrome P450 1A2 (Homo sapiens) (UniProt P05177); experiment: p450-cyp1a2 (AID 410; calls by dose curve; note: potency is the fitted concentration of half-maximal effect); details: recombinant CYP1A2, luciferin-ME demethylation, luminescence; series mostly up to 57 µM
Outline: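 Luminescent readout of luciferin formed from Luciferin-ME by human CYP1A2; data normalized against complete inhibition by 57 uM furafylline. Enzyme 20nM, substrate 100uM at Km, 100mM KPO4 buffer, 60 min reaction at room temperature.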

[14] = molecular target: Cytochrome P450 2C9 (Homo sapiens) (UniProt P11712); experiment: qHTS Assay for Inhibitors and Substrates of Cytochrome P450 2C9 (AID 883); details: recombinant CYP2C9, luciferin-H luminescence, 60 min; series mostly up to 57.1 µM; note: potency is the fitted concentration of half-maximal effect; nearly all actives have a fitted effect of over 60% in size
Outline: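 10nM CYP2C9 + 100uM Luciferin-H (=KM), 25mM KPO4; cpd 10 min 37C; NADPH regen, 60 min 37C; stop/detect with P450 Glo-Buffer 20 min; luminescence. Norm. to 57uM sulphaphenazole as full inhibition.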

[15] = molecular target: Cytochrome P450 3A4 (Homo sapiens) (UniProt P08684); experiment: qHTS Assay for Activators of Cytochrome P450 3A4 (AID 885); details: recombinant CYP3A4, Luciferin-PPXE luminescence, 60 min; series mostly up to 57.1 µM; note: nearly all actives have a fitted effect of over 65% in size
Outline: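 Signal was normalized against complete inhibition by 57 uM ketoconazole. The reaction used 20nM CYP3A4 with 25uM Luciferin-PPXE, 10-min compound preincubation and a 60-min NADPH-supported step at RT.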

[16] = molecular target: Cytochrome P450 2C19 (Homo sapiens) (UniProt P33261); experiment: qHTS Assay for Inhibitors and Substrates of Cytochrome P450 2C19 (AID 899); details: recombinant CYP2C19, luciferin-H EGE luminescence; series mostly up to 57.1 µM; note: potency is the fitted concentration of half-maximal effect; nearly all actives have a fitted effect of over 60% in size
Outline: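 Luminescent read-out of luciferin formed from Luciferin-H EGE (10uM, equal to KM). Enzyme 5nM in 50mM KPO4; compound added, 10 min at 37C, then NADPH regenerating system for 60 min at 37C. Full inhibition defined by 57uM ketoconazole.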

[17] = molecular target: Cytochrome P450 2D6 (Homo sapiens) (UniProt P10635); experiment: qHTS Assay for Inhibitors and Substrates of Cytochrome P450 2D6 (AID 891); details: recombinant CYP2D6, luciferin-ME EGE luminescence; series mostly up to 57.1 µM; note: potency is the fitted concentration of half-maximal effect; nearly all actives have a fitted effect of over 60% in size
Outline: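 Human CYP2D6 (5 nM) with 30 uM Luciferin-ME EGE (at Km) in 100 mM KPO4, compound preincubated 10 min, then NADPH regeneration system for 60 min at room temperature. Luciferin read by luminescence; normalized to 1.43 uM quinidine.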

Chain of Glucocorticoid receptor (Homo sapiens) (P04150 whole entry, looked up, the tested form may be a part): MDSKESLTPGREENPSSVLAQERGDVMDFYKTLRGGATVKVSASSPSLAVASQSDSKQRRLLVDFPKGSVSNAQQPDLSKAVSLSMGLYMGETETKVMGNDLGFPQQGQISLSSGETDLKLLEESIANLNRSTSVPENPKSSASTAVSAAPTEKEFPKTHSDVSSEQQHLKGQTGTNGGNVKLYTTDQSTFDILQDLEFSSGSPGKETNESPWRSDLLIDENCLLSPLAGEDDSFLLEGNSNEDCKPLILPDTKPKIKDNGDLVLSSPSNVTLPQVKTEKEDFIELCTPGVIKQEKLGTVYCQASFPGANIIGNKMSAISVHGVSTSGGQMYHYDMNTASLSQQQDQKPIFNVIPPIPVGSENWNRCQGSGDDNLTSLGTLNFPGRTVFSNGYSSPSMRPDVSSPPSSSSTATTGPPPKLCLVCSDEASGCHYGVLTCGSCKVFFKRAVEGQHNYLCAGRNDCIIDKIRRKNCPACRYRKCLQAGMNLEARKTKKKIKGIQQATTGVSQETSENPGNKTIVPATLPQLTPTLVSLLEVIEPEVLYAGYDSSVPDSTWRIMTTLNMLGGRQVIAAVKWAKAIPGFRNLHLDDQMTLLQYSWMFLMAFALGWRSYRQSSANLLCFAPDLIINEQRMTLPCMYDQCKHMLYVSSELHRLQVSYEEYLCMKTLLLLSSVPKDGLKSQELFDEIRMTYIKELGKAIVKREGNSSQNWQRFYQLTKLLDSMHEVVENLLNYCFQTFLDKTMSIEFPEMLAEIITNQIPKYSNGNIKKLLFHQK
Chain of Cytochrome P450 1A2 (Homo sapiens) (P05177 whole entry, looked up): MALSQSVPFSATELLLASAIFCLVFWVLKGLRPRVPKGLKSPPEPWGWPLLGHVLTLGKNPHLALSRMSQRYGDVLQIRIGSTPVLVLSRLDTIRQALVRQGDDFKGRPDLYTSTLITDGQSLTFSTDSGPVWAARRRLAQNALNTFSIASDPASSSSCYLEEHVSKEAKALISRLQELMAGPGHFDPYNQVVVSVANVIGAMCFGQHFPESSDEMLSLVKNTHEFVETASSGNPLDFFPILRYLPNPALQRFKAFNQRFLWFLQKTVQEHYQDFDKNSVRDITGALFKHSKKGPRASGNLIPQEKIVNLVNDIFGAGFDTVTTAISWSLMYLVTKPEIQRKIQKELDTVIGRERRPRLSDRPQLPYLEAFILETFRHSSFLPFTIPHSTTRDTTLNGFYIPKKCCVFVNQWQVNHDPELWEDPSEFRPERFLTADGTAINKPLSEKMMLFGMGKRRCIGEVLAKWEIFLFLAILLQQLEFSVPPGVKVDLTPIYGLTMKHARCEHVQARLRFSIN
Chain of Lysosomal acid glucosylceramidase (Homo sapiens) (P04062 whole entry, looked up): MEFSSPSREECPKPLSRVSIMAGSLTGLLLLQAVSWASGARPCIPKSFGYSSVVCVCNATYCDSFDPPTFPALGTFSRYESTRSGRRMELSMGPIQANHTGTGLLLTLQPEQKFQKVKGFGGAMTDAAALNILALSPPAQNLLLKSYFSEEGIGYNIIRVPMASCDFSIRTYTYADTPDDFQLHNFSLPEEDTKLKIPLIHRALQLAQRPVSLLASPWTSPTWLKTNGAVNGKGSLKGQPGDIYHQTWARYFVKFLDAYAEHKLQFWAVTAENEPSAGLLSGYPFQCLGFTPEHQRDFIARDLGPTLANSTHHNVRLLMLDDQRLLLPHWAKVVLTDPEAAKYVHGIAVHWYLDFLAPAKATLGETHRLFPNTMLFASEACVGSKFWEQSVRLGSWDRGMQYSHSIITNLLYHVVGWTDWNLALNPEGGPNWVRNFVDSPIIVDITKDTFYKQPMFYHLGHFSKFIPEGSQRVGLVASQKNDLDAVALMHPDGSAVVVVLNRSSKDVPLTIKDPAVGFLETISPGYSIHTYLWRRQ
Chain of 3',5'-cyclic-AMP phosphodiesterase 4B (Homo sapiens) (Q07343 whole entry, looked up): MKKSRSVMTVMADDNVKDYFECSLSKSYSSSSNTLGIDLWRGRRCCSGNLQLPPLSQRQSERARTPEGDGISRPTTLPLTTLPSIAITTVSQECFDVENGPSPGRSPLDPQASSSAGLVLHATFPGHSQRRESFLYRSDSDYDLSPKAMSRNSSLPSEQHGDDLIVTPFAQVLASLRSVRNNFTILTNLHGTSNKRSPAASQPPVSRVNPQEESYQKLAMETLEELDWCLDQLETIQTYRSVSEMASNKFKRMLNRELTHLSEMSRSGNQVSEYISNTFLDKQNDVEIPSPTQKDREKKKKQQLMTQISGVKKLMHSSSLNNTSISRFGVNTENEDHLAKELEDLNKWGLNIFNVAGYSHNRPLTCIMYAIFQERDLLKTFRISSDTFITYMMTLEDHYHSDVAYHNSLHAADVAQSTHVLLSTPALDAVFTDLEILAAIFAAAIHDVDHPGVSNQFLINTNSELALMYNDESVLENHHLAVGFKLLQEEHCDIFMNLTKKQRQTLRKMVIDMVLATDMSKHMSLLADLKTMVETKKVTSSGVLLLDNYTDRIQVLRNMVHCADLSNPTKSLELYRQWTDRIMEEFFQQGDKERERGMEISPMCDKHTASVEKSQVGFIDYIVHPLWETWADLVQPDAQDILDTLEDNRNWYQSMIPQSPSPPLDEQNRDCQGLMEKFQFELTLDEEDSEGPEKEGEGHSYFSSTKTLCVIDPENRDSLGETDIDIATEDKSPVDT
Chain of Ubiquitin carboxyl-terminal hydrolase 1 (Homo sapiens) (O94782 whole entry, looked up): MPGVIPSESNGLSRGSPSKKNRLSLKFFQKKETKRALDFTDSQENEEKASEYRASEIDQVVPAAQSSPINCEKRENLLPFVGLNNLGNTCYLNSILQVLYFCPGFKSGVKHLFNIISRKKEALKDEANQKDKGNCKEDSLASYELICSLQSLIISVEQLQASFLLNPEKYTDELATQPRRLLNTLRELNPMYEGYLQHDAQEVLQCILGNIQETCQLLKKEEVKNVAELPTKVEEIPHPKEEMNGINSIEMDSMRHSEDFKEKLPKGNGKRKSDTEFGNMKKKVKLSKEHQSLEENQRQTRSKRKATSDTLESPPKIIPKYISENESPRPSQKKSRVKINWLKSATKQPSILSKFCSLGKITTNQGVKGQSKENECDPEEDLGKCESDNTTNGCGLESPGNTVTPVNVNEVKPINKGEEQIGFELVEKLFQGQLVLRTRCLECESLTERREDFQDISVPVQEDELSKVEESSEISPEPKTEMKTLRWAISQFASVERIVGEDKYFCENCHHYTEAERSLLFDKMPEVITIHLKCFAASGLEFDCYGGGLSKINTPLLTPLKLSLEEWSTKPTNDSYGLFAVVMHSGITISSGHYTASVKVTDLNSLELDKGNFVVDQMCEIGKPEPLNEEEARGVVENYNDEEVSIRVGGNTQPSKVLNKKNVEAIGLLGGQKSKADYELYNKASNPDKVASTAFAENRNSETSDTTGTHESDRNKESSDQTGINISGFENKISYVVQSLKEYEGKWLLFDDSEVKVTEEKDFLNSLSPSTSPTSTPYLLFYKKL
Chain of Cytochrome P450 3A4 (Homo sapiens) (P08684 whole entry, looked up): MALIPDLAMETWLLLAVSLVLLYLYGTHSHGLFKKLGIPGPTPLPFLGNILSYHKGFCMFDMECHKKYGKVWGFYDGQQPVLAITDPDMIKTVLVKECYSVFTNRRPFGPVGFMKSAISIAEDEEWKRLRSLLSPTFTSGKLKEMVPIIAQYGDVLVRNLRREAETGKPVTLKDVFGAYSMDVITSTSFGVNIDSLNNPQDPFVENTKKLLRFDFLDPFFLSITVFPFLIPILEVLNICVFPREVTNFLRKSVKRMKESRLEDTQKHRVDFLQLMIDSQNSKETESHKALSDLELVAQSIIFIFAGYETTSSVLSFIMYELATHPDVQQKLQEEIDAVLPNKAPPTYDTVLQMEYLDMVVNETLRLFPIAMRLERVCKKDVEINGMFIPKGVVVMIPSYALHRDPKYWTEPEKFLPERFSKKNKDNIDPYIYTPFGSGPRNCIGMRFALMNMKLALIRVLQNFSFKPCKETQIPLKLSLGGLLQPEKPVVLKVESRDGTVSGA
Chain of Dual specificity protein kinase CLK4 (Homo sapiens) (Q9HAZ1 whole entry, looked up): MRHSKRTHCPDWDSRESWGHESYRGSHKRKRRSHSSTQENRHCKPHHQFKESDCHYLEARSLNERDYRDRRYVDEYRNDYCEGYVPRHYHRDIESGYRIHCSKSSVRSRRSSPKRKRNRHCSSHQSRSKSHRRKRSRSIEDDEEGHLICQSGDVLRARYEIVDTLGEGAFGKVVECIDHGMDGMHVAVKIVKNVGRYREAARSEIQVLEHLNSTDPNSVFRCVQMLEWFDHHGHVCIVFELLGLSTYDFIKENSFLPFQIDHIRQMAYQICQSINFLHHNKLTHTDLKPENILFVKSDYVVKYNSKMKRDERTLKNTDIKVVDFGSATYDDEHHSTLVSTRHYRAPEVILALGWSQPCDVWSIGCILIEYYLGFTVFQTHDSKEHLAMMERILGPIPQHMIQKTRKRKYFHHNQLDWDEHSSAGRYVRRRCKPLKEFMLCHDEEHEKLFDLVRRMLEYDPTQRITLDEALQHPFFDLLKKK
Chain of Cytochrome P450 2C19 (Homo sapiens) (P33261 whole entry, looked up): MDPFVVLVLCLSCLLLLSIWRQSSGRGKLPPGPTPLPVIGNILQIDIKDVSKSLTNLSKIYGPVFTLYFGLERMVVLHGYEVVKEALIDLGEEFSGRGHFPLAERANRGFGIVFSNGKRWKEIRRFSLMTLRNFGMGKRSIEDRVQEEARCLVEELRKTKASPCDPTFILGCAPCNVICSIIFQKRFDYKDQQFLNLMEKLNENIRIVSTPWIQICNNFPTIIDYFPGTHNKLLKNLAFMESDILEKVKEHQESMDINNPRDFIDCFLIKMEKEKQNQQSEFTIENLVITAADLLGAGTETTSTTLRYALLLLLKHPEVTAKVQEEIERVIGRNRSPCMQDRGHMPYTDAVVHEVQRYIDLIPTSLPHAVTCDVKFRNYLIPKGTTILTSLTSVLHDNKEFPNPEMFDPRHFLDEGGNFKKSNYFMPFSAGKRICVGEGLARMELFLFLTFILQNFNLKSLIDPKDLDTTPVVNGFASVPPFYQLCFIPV

Structure (SMILES): Cc1cnc(CNc2nc(-c3cccc(NS(C)(=O)=O)c3)nc3ccccc23)cn1
- Potency [1]: > 11.4 µM
- activity change, negative = inhibition [2]: -28.3%
- activity change, negative = inhibition [3]: 19.4%
- activity, negative = inhibition [4]: -4.54%
- Potency [5]: > 46 µM
- Potency [6]: > 46 µM
- Potency [7]: inactive
- Potency [8]: inactive
- Potency [9]: inactive
- Potency [10]: inactive
- Potency [11]: inactive
- outcome [12]: inactive

Structure (SMILES): COc1cccc(Cn2c(=O)c(CCc3ccccc3)nc3cnc(N4CCOCC4)nc32)c1
- Potency [1]: > 11.4 µM
- activity change, negative = inhibition [2]: 0.275%
- activity change, negative = inhibition [3]: -19.1%
- activity, negative = inhibition [4]: -8.53%
- Potency [5]: > 9.22 µM
- Potency [6]: > 46 µM
- Potency [7]: inactive
- Potency [9]: inactive
- Potency [10]: inactive
- Potency [11]: inactive
- outcome [12]: inactive

Structure (SMILES): COc1ccccc1CCn1c(=O)c(-c2cccs2)nc2cncnc21
- Potency [1]: > 11.4 µM
- activity change, negative = inhibition [2]: -29.2%
- Potency [13]: 2 µM (active)
- activity change, negative = inhibition [3]: -5.89%
- activity, negative = inhibition [4]: -0.377%
- Potency [5]: > 9.22 µM
- Potency [6]: > 46 µM
- Potency [7]: inactive
- Potency [14]: 2.51 µM (active)
- Potency [15]: inactive
- Potency [16]: 2 µM (active)
- Potency [9]: inactive
- Potency [10]: inactive
- Potency [11]: inactive
- outcome [12]: inactive

Structure (SMILES): c1nc(NCCN2CCOCC2)c2cc(-c3ccoc3)ccc2n1
- Potency [1]: > 11.4 µM
- activity change, negative = inhibition [2]: -17.7%
- Potency [13]: 12.6 µM (active)
- activity change, negative = inhibition [3]: -0.57%
- activity, negative = inhibition [4]: -6.63%
- Potency [5]: > 46 µM
- Potency [6]: > 46 µM
- Potency [7]: inactive
- Potency [8]: inactive
- Potency [15]: inactive
- Potency [17]: 2 µM (active)
- Potency [9]: 0.708 µM (active)
- Potency [10]: 0.355 µM (active)
- Potency [11]: inactive
- outcome [12]: inactive

Structure (SMILES): FC(F)(F)c1ccccc1-c1cncnc1-n1ccnc1
- Potency [1]: > 11.4 µM
- activity change, negative = inhibition [2]: -6.84%
- activity change, negative = inhibition [3]: -7.53%
- activity, negative = inhibition [4]: 3.29%
- Potency [6]: > 46 µM
- Potency [7]: inactive
- Potency [8]: inactive
- Potency [9]: inactive
- Potency [10]: inactive
- Potency [11]: inactive
- outcome [12]: inactive

Structure (SMILES): Cc1cnc(CNc2ncncc2-c2ccccc2C)cn1
- Potency [1]: > 11.4 µM
- activity change, negative = inhibition [2]: 3.21%
- Potency [13]: 25.1 µM (active)
- activity change, negative = inhibition [3]: -3.77%
- activity, negative = inhibition [4]: -10.5%
- Potency [5]: > 46 µM
- Potency [6]: > 46 µM
- Potency [7]: inactive
- Potency [8]: inactive
- Potency [15]: inactive
- Potency [16]: 7.94 µM (active)
- Potency [9]: inactive
- Potency [10]: inactive
- Potency [11]: inactive
- outcome [12]: inactive

Structure (SMILES): CN(C)C(=O)c1ccc(-c2ccc3ncnc(NCc4ccccc4)c3c2)cc1
- Potency [1]: > 11.4 µM
- Potency [13]: 15.8 µM (active)
- activity change, negative = inhibition [3]: 13%
- activity, negative = inhibition [4]: 7.31%
- Potency [5]: > 46 µM
- Potency [6]: > 46 µM
- Potency [7]: inactive
- Potency [15]: inactive
- Potency [9]: inactive
- Potency [10]: inactive
- Potency [11]: inactive
- outcome [12]: inactive
